# Source: PubChem
# D2 ag-1 – activates the human D2 dopamine receptor. P14416. HEK293 T-REx D2 cells, calcium flux agonist mode. activation, % at 2 µM. 340,000 tested, 0.53% active. AID 485358;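 active = activation over 3 SD above normal in the single-dose calcium agonist read, cut at about 30% in these data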; also: 0% is about no effect
# Target sequence (P14416 whole entry, looked up): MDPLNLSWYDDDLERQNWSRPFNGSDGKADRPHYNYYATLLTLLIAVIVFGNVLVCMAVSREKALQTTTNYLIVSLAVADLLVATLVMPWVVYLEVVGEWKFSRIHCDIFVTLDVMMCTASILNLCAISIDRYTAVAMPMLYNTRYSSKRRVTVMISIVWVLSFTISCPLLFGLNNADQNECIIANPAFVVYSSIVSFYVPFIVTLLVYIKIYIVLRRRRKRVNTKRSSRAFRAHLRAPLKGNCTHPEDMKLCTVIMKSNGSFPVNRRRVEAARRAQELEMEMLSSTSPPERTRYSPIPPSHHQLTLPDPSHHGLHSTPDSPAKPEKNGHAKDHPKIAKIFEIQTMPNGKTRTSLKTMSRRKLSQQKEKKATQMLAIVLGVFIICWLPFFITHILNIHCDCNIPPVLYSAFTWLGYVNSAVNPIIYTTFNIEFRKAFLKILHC
#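 In this primary screen, compounds producing a positive calcium signal within 180 s of addition to tetracycline-induced, force-coupled HEK293 Trex D2 cells are flagged; cells are dye-loaded with a no-wash calcium kit beforehand.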
# D2 ag-2 – agonists of human D2 dopamine receptor (beta-arrestin); P14416; DiscoveRx PathHunter D2 beta-arrestin, luminescence, 90 min; 100% = 57 uM dopamine signal; activation, % (concentration not given with the values); 360,000 tested, 0.084% active; AID 624465; in the data active = activation above about 40%; inconclusive = between about 15% and that limit
#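 DiscoveRx PathHunter D2 beta-arrestin cells (2,100/well) attached overnight, then compound-stimulated 90 min at 37 C in HBSS/10 mM HEPES/0.1% Tween-20 buffer; beta-galactosidase complementation read by luminescence after 1 h at ambient temperature. Dopamine 57 uM final (EC100) as control.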
# D2 PAM-1 – positively modulates the human D2 dopamine receptor allosterically | 340,000 tested, 0.34% active | potentiation, % at 10 µM | HEK293 T-REx D2, calcium flux, EC20 dopamine potentiation | AID 485347 | P14416;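 active = potentiation over 3 SD above the plate norm, cut at about 30% in these data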; also: 0% is about no effect
#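 Using a no-wash calcium dye in inducible, force-coupled HEK293 Trex cells expressing D2, we tracked fluorescence each second for 180 s after compound, then for 180 s after EC20 dopamine to detect augmented signalling.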
# D2 antag – antagonizes the human D2 dopamine receptor; P14416; HEK293 TREx D2 cells, calcium flux, dopamine EC80; inhibition, % at 10 µM; 340,000 tested, 2% active; AID 485344; in the data active = inhibition above about 30%; inactive = below that, where a call was filed; also: 0% is about no effect
#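 Compounds are added to dye-loaded, induced HEK293 T-REx cells coupled to calcium release via D2; after a 3 min kinetic read an EC80 dopamine stimulus is given and fluorescence is recorded for 3 more min.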
# D2 PAM-2 – potentiates the human D2 dopamine receptor allosterically | P14416 | DiscoveRx D2 beta-arrestin cells, luminescence, 90 min; 100% = 57 uM dopamine signal | potentiation, % (test concentration not listed) | 360,000 tested, 0.23% active | AID 624464; in the data active = potentiation above about 50%; inconclusive = mostly about 30% to 49%
#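 PathHunter D2 cells, attached overnight at 37 deg C, received compound in DMSO plus dopamine at EC20 (50 nM final) for 90 min at 37 deg C. Beta-arrestin recruitment was read as luminescence after 1 h with detection reagent at ambient temperature.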
# * hit, by the source's call; ? = inconclusive; . = not tested or not shown. A selection: hits, their analogues and other compounds. The true share with any hit is near 2.4%.
SMILES,D2 ag-1,D2 ag-2,D2 PAM-1,D2 antag,D2 PAM-2
COc1cc(/C=N/N(CCO)C2=NS(=O)(=O)c3ccccc32)cc(OC)c1OC,0.4,3.6,7.1,-30.5,3.2
CN(Cc1ccccc1)C(=O)c1ccc(NC(=O)c2ccccc2)cc1,-0.1,-1.8,36.9*,-16.8,-10.6
O=C(NCc1cccc(CNC(=O)C(=O)NCC2CCCO2)c1)C(=O)NCC1CCCO1 (stereo not drawn),0.2,0.5,6.8,30.0*,-2.2
CCc1cccc(NC(=O)Cn2c(=O)n3nc(-c4cccc(F)c4)nc3c3ccccc32)c1,18.9,.,-7.3,.,.
Cc1cc(OCC(=O)Nc2ccncc2)ccc1Cl,1.0,9.9,-9.1,1.5,-5.0
CC1CCC2(CC1)NC(=O)c1ccccc1O2 (stereo not drawn),0.6,-2.6,31.6*,2.2,-1.7
COc1ccc(C2=NC3(CCCCCC3)N(CC(=O)Nc3cccc(Cl)c3)C2=O)cc1,-0.2,.,6.9,.,.
Cc1ccc(NC(=O)Cn2nc(C)c3nn(-c4ccc(Cl)cc4)c(C)c3c2=O)cc1F,.,.,7.0,.,.
Cc1cc(C)c(NC(=O)C(C)Sc2nnc(-c3ccco3)n2-c2ccccc2)c(C)c1 (stereo not drawn),-0.1,.,7.3,10.3,.
O=C(O)c1ccc(NS(=O)(=O)c2ccc(N3C(=O)CCC3=O)cc2)cc1,-0.8,-5.5,-15.8,38.7*,-7.8
COc1ccc(C(CNC(=O)c2oc3cc(Br)ccc3c2C)N2CCCCC2)cc1 (stereo not drawn),-0.1,-1.0,-21.5,61.5*,-16.7
COc1ccc(-c2cc3ccccc3n2CC(O)Cn2nc(C)cc2C)cc1 (stereo not drawn),0.7,-4.5,7.6,-13.1,-11.6
C=CCN=C1S/C(=C\c2ccc(Cl)cc2)C(=O)N1CC=C,1.2,1.2,-4.2,79.6*,-3.4
Cc1ccc(/C=C/c2onc(C)c2S(=O)(=O)N2CCC(C(=O)N(CCC(C)C)Cc3ccco3)CC2)cc1,1.5,.,7.9,.,.
CCN1CCCC1CNC(=O)c1ccc(Sc2ccc(F)cc2)c([N+](=O)[O-])c1 (stereo not drawn),1.2,-4.6,-28.0,34.7*,-18.3
CCCc1cc(=O)[nH]c2nnc(SCC)n12,0.8,.,-4.7,.,.
O=C(CCC(=O)N1CCOc2ccc(Cl)cc21)NCCCN1CCN(c2ccccc2F)CC1,36.1*,0.7,-15.2,85.8*,-11.4
COc1ccc(-c2nsc(NC(=O)c3ccccc3Br)n2)cc1,-0.6,.,2.7,.,.
COc1c(Cl)cccc1-c1cn2ccc(C)cc2n1,0.1,2.6,-14.8,34.8*,-5.9
CC(/C=N/NC(=O)c1cccc(F)c1)=C\c1ccccc1,-1.2,3.2,-37.5,33.4*,-18.3
CC1CN(C(=O)CCC(=O)N2CCN(c3cccc(C(F)(F)F)c3)CC2)c2ccccc2O1 (stereo not drawn),-0.3,1.2,30.1*,40.7*,-13.6
CCCCCOP(=O)(OCCCCC)C1(NS(=O)(=O)c2ccccc2)C=CC(=O)c2ccccc21 (stereo not drawn),-0.7,?,4.8,-6.2,90.2*
N#CC1=C(N)Oc2n[nH]c(-c3cccnc3)c2C1c1ccc([N+](=O)[O-])o1 (stereo not drawn),1.4,9.0,5.8,8.4,54.7*
CC1CCN(Cc2c(C(=O)N/N=C/c3cc(Cl)ccc3O)nnn2-c2nonc2N)CC1,3.1,-9.1,30.1*,-0.2,1.0
O=C(NCc1ccccc1)c1ccc(N2CCC3(CC2)CC(c2ccccc2)=NO3)c([N+](=O)[O-])c1,0.2,0.4,-0.9,-15.6,11.0
SMILES,D2 ag-1,D2 ag-2,D2 PAM-1,D2 antag,D2 PAM-2
Cc1ccc(Nc2ccccc2)cc1,-0.5,-2.3,1.7,40.5*,-14.2
Cc1cc(C(=O)NCCCN2CCN(c3cc(Cl)ccc3C)CC2)n(-c2ccccc2)n1,-2.1,-1.1,-27.9,47.2*,-10.2
Cc1ccc(CNC(=O)c2ccc(N3CCC4(CC3)CC(c3ccccc3)=NO4)c([N+](=O)[O-])c2)cc1,6.9,-3.0,-7.2,45.2*,-28.2
CCn1nc(CC(=O)Nc2ccc(-n3cnnn3)c(OC)c2)c2ccccc2c1=O,1.0,1.2,1.5,34.6*,-22.9
O=C(CC(=O)Nc1ccc(F)cc1F)Nc1ccc(F)cc1F,-1.7,-0.9,-6.4,22.7,-4.6
Cc1cc(C)n(CCCNC(=O)C2CCC(=O)N(CCc3ccc(Cl)cc3)C2)n1 (stereo not drawn),-0.4,-1.6,5.8,-0.8,-8.3
O=C(Nc1nnc(S(=O)(=O)N2CCCc3ccccc32)s1)c1cccc(Cl)c1,0.4,.,-6.9,.,.
COc1cccc(CNC(=O)c2ccc(CSc3nc4ccncc4n3Cc3cccc(C)c3)cc2)c1,0.9,.,-8.6,.,.
COC(=O)c1cc(NC(=O)c2nn(C)c3c2CSc2ccccc2-3)cc(C(=O)OC)c1,0.5,.,-2.2,.,.
O=C(COC(=O)/C=C/c1cccc(F)c1)NC1CC1,.,-1.8,.,.,-18.8
CCOc1ccc(N=C2C(=O)Nc3ccc(C)c(Br)c32)cc1,0.5,-17.1,-3.1,42.4*,-31.9
CCC1CCCCN1C(=O)N[C@@H](CCSC)C(=O)OC (stereo partly drawn),0.2,-1.6,-4.7,36.7*,-2.6
N/C(=N\OC(=O)c1ccc(OCC(F)(F)F)nc1)c1ccc(Cl)cc1,0.5,?,4.5,30.3*,53.0*
O=C(CN(C1CCCCC1)S(=O)(=O)c1ccccc1)NCc1ccco1,0.2,-0.8,46.5*,4.6,0.7
C=CCNC(=S)N1CCN(CCN=CC2=C(O)CC(c3ccc(Cl)cc3)CC2=O)CC1 (stereo not drawn),0.9,2.0,22.6,-17.8,7.4
O=[N+]([O-])c1ccc(OCCN2CCNCC2)cc1,0.6,-2.3,-2.9,31.8*,-7.1
CC1Cc2ccccc2N1C(=O)Cn1cc([N+](=O)[O-])cn1 (stereo not drawn),-0.4,-3.5,-1.5,38.7*,-3.6
Cc1c(N=c2scc(-c3ccccc3)n2CCO)c(=O)n(-c2ccccc2)n1C,23.7,0.5,-4.3,0.5,-4.6
CNC(=O)CSc1nnnn1-c1cc(C)ccc1C,-0.5,-3.6,45.9*,4.3,-12.8
O=C(Cc1ccc(Cl)cc1)Nc1ccc(N2CCN(C(=O)c3ccco3)CC2)cc1,-0.2,1.3,32.2*,-15.8,-12.7
CCOC(=O)C1=C(CS(=O)(=O)c2ccccc2)NC(=O)NC1c1ccccc1OCC (stereo not drawn),0.3,-1.6,-11.8,36.1*,-2.7
Nc1nnc(SCC(=O)NNC(=O)c2ccc(F)cc2)s1,-0.1,-2.6,-6.9,-39.3,-13.9
COc1ccc(CCNC(=O)CCCCn2c(=O)c3ccccc3n(Cc3ccccc3Cl)c2=O)cc1OC,0.1,.,-4.9,.,.
COc1ccccc1C1CCN(Cc2cccc([N+](=O)[O-])c2)CC1,0.1,-1.9,-26.7,110.0*,-28.2
C/C(=N\NC(=O)CN(c1ccccc1)S(C)(=O)=O)c1ccccc1O,0.2,-0.1,-20.4,43.9*,-16.9
Cc1nn(C(=O)c2cccc(F)c2)c(C)c1S(=O)(=O)N1CCCCCC1,-0.2,.,13.0,.,.
COC(=O)C1=C(C(=O)c2ccc(C)cc2)C(c2ccc(OC)c(OC)c2)n2nnnc2N1 (stereo not drawn),0.6,-4.5,-15.7,32.8*,-23.0
